{"source": "PubChem BioAssay (NCI)", "note": "About 83,000 compounds went through this panel and 20% of them were active in at least one assay; those are over-represented in the sample as a whole.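 Percent growth is the endpoint: 0 to 100 indicates growth inhibition (40 means 60% inhibition), 0 means no net growth, and negative values indicate cell death.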 A number with no mark means an inactive call. Calls of active or inactive are those of the source. How the source made its calls: active means growth percent below 10; inactive means the rest."}
{"tested_on": "SNB-75 CNS", "assay": "NCI-60 one-dose screen, 48 h (100 = growth as untreated, 0 = no growth, -100 = all killed)", "conditions": "10 µM unless noted"}
{"smiles": "C=C(C)[C@@H]1CC[C@]2(C(N)=O)CC[C@]3(C)[C@H](CC[C@@H]4[C@@]5(C)CC[C@H](OCCC#N)C(C)(C)[C@@H]5CC[C@]43C)[C@@H]12", "growth": "85.9%"}
{"smiles": "CN(C)CCCC1(c2ccc(F)cc2)OCc2cc(-c3cc4ccccc4s3)ccc21", "note": "(stereo unspecified)", "growth": "25.2%"}
{"smiles": "[2H]C([2H])([2H])Oc1ccc(F)cc1/C=C/C(=O)/C=C(/C=C/c1cc(F)ccc1OC([2H])([2H])[2H])OB(F)F", "growth": "94%"}
{"smiles": "COc1ccc(/C(C)=C(/c2ccc(OCCCN(C)C)cc2)c2ccc(OC(=O)c3ccccc3)cc2)cc1", "growth": "105%"}
{"smiles": "Cc1ccc2c(=O)cc(C(=O)Nc3sc4c(c3C(=O)NCc3cccnc3)CCCC4)oc2c1C", "growth": "91.7%"}
{"smiles": "CCCCCCCC/C=C\\CCCCCCCCOc1ccc(CC(=O)NCC[N+]2(C)CCOCC2)cc1", "growth": "41.2%"}
{"smiles": "O=C1/C(=C/c2ccc(F)cc2)CN(C(=O)C(Cl)Cl)C/C1=C\\c1ccc(F)cc1", "growth": "-61.2% (active)"}
{"smiles": "COc1ccc(Nc2ncccc2/C=C/C(=O)c2cc(OC)c(OC)c(OC)c2)cc1", "growth": "21.4%"}
{"smiles": "O=C(Cc1cccc(OC(F)(F)F)c1)Nc1ccc(CCCCc2nnc(NC(=O)Cc3ccccn3)s2)nn1", "growth": "78.6%"}
{"smiles": "C=C1C(=O)O[C@H]2[C@H]1CC/C(COC(=O)/C=C\\C(=O)NCc1ccc(Cn3c(=O)sn(CCCl)c3=O)cc1)=C\\CC[C@@]1(C)O[C@@H]21", "growth": "99.5%"}
{"smiles": "Cc1ccc(C=C2C(=O)NC(=O)NC2=O)cc1", "growth": "92.5%"}
{"smiles": "O=C(CN1CCCCCC1)Nc1nc2ccc(NCc3ccc(Cl)cc3)cc2s1", "growth": "94.2%"}
{"smiles": "C#CCO[C@H]1CC(CC#C)(CC#C)C(=O)[C@@H]2[C@H]1[C@H]1C[C@@H]3[C@@]4(C)CCC[C@@](C)(C(=O)OC)[C@@H]4CC[C@@]23C=C1C(C)C", "growth": "93.9%"}
{"smiles": "Fc1ccc2[nH]cc(-c3nc(-c4c[nH]c5ccncc45)cs3)c2c1", "growth": "-31.6% (active)"}
{"smiles": "O=C(CSc1nc(-c2ccccc2)cc(=O)[nH]1)Nc1nc(-c2ccccc2)cs1", "growth": "85.9%"}
{"smiles": "O=C1/C(=C2\\SC(=S)N(C3CC3)C2=O)SC(=S)N1C1CC1", "growth": "81.9%"}
{"smiles": "COc1ccc(Cn2cc3c(c2-c2ccccc2)CCc2cnoc2-3)cc1", "growth": "44.2%"}
{"smiles": "Cc1nn(-c2ccccc2)c(N)c1N=C1NC(=O)/C(=C/c2ccc(Br)cc2)S1", "growth": "85.2%"}
{"smiles": "CN(C)c1ccc(/C=C(\\C#N)c2cc3ccccc3[nH]2)cc1", "growth": "10.9%"}
{"smiles": "COC(=O)c1c2c(c(C)[n+]([O-])c1C)C(=O)C(NCc1ccc(OC)cc1)=CC2=O", "growth": "127%"}
{"smiles": "O=C1/C(=C\\c2cccc3nccnc23)SC(=S)N1CCc1ccc(O)cc1", "growth": "89%"}
{"smiles": "Cc1cn(-c2cc(NC(=O)c3cncc(C#Cc4c(N)ncc5ccc(F)cc45)c3)cc(C(F)(F)F)c2)cn1", "growth": "76.8%"}
{"smiles": "CCCCNC(=O)Oc1ccc(/C(=C(/C)Cc2ccc(OC)cc2)c2ccc(OCCN3CCCCCC3)cc2)cc1", "growth": "79.2%"}
{"smiles": "COc1ccc(-c2n[nH]c(=O)c3nc(NC(=S)Nc4ccc(Oc5ccccc5)cc4)sc23)cc1", "growth": "80.8%"}
{"smiles": "O=C(/C=C/C12c3ccccc3C(c3ccccc31)C1C(=O)NC(=O)C12)c1ccc(Br)cc1", "note": "(stereo unspecified)", "growth": "55.7%"}
{"smiles": "C=CN(C(=O)N1CCN(c2cc3c(cc2F)c(=O)c(C(=O)O)cn3C2CC2)CC1)c1nc(-c2ccc(OC)cc2)cs1", "growth": "23.6%"}
